This note sets out measurements from PubChem BioAssay (NCI).

Among the test systems are NCI-H23 lung; NCI-H226 lung; NCI-H322M lung; HOP-62 NSCLC; NCI-H460 lung; HOP-92 NSCLC; NCI-H522 lung; A549/ATCC NSCLC; 786-0 renal; COLO 205 colon.
What all share (assay): NCI-60 one-dose screen, 48 h (100 = growth as untreated, 0 = no growth, -100 = all killed)
Conditions in all cases: 10 µM unless noted

This is part of a sample that, as a whole, favours compounds with a hit. Of some 83,000 tested, about 20% had one in any assay.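 Testing used 96-well plates and a 48-hour single-concentration exposure. Example: -40 means 40% of the starting cells died.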 A number with no mark means an inactive call. Active and inactive are the calls of the source. Rule for the calls: active = growth percent below 10; inactive = the rest.

As to `CCc1ccc(C(c2ccc(CC)cc2)C(Cl)(Cl)CCl)cc1`, the growth in the test with NCI-H23 lung was 92.8%; in the test with NCI-H226 lung, 101%; with NCI-H322M lung it was 110%; in the test on HOP-62 NSCLC, 99.1%; in the test with NCI-H460 lung it was 98.8%; in the test with HOP-92 NSCLC it was 55.2%. In addition, the growth with NCI-H522 lung is 83%; in the test with A549/ATCC NSCLC it was 149%; in the test with 786-0 renal it was 84%; in the test with COLO 205 colon, 100%.
Consider `COc1cc(-c2c3sc(=O)[nH]c3nc3c2c(=O)[nH]n3C(C)C)cc2c1OCO2`, for which the growth in the test with NCI-H23 lung is 108%; with NCI-H226 lung, 96.3%; in the test on NCI-H322M lung, 99.9%; with HOP-62 NSCLC, 107%; with NCI-H460 lung it was 101%; in the test on HOP-92 NSCLC it was 114%. The growth is 96.8% in the test with NCI-H522 lung, 94.8% in the test with A549/ATCC NSCLC, 106% in the test with 786-0 renal and 119% in the test on COLO 205 colon.
Turning to `CCCCNP1(NCCCC)=NP(NCCCC)(NCCCC)=NP(NCCCC)(NCCCC)=NP(NCCCC)(NCCCC)=N1`, the growth with NCI-H23 lung was -49.6% (active); with NCI-H226 lung, 22.4%; in the test with NCI-H322M lung it was 9.1% (active); in the test with HOP-62 NSCLC it was 10.2%; with NCI-H460 lung it was -8.78% (active); with HOP-92 NSCLC, -24.3% (active). The growth with NCI-H522 lung was 7.68% (active); in the test with A549/ATCC NSCLC, 0.875% (active); in the test on 786-0 renal, -6.24% (active); in the test with COLO 205 colon it was -26.2% (active).
With `CS(=O)(=O)c1c(Nc2ccccc2)n[nH]c1N`, the growth in the test with NCI-H23 lung is 105%; with NCI-H226 lung it was 105%; in the test with NCI-H322M lung it was 103%; in the test on HOP-62 NSCLC, 109%; in the test on NCI-H460 lung it was 110%; in the test with HOP-92 NSCLC, 85%. The growth in the test with NCI-H522 lung was 100%; in the test with A549/ATCC NSCLC it was 95.9%; with 786-0 renal, 96.7%; with COLO 205 colon, 105%.
For the compound `CCN(CC)CC#CCOC(=O)[C@]1(C)CCC[C@@]2(C)[C@H]1CC(C=O)=C1C=C(C(C)C)CC[C@@H]12`, the growth in the test on NCI-H23 lung is 60.2%; in the test with NCI-H226 lung it was 76%; in the test with NCI-H322M lung it was 94.5%; in the test with HOP-62 NSCLC, 74.8%; in the test with NCI-H460 lung, 64%; in the test with HOP-92 NSCLC, 44.8%. The growth in the test with NCI-H522 lung is 53.3%; in the test on A549/ATCC NSCLC, 62.4%; in the test on 786-0 renal, 58.3%; in the test with COLO 205 colon, 44.5%.
Consider `CSc1ncnc2c1ncn2C1CCCO1` (stereo not given), for which the growth with NCI-H23 lung was 96.1%; in the test with NCI-H226 lung, 90.1%; with NCI-H322M lung, 90.9%; with HOP-62 NSCLC, 99.7%; in the test with NCI-H460 lung, 105%; in the test with HOP-92 NSCLC it was 141%. In addition, the growth was 121% in the test on NCI-H522 lung, 106% in the test on A549/ATCC NSCLC, 104% with 786-0 renal and 119% with COLO 205 colon.
With `Brc1cccc(-c2cc(-c3ccc4c(c3)OCCO4)[nH]n2)c1`, the growth is 42.5% [25 µM] in the test with NCI-H23 lung; 25.2% [25 µM] in the test with NCI-H226 lung; 46.2% [25 µM] with NCI-H322M lung; 20.4% [25 µM] with HOP-62 NSCLC; 10.3% [25 µM] in the test on NCI-H460 lung; 62.8% [25 µM] with HOP-92 NSCLC. For the same compound, the growth is -5.75% [25 µM] (active) with NCI-H522 lung, 25.7% [25 µM] with A549/ATCC NSCLC, 40.8% [25 µM] in the test on 786-0 renal and -24.5% [25 µM] (active) with COLO 205 colon.
In the case of `Cc1ccc2c(c1)C(=O)c1c-2c(OCCCN(C)C)nc2ccccc12`, the growth is 7.88% (active) with NCI-H23 lung; 32.8% with NCI-H226 lung; 19.6% in the test on NCI-H322M lung; 19.9% with HOP-62 NSCLC; -8.22% (active) with NCI-H460 lung; -10.7% (active) with HOP-92 NSCLC. Besides, the growth with NCI-H522 lung was -11% (active); with A549/ATCC NSCLC it was -43.9% (active); in the test on 786-0 renal it was 44.7%; in the test on COLO 205 colon, -30.6% (active).
Take `Nc1nc(SCc2ccccc2)c2ncn(C3CCCC3)c2n1`: the growth was 85.7% in the test with NCI-H23 lung; 110% in the test with NCI-H226 lung; 103% with NCI-H322M lung; 107% in the test with HOP-62 NSCLC; 98.8% with NCI-H460 lung; 106% in the test with HOP-92 NSCLC. In addition, the growth with NCI-H522 lung is 76.8%; with A549/ATCC NSCLC, 107%; in the test on 786-0 renal it was 98.8%; in the test on COLO 205 colon, 116%.
`CC/C=C\C[C@H](F)C/C=C1/C(=O)C=C[C@@H]1C/C=C\CCCC(=O)O`: the growth with NCI-H23 lung was 62.7%; with NCI-H226 lung it was 104%; in the test with NCI-H322M lung it was 93.6%; with HOP-62 NSCLC, 111%; in the test with NCI-H460 lung, 50.6%; in the test with HOP-92 NSCLC, 109%. Moreover, the growth in the test with NCI-H522 lung is 31%; in the test with A549/ATCC NSCLC, 68.3%; with 786-0 renal it was 82.4%; in the test with COLO 205 colon, 48.5%.
Consider `O=C1Nc2c(ccc(Cl)c2Cl)/C1=C/c1cc(Br)c(O)c(Br)c1`, for which the growth with NCI-H23 lung is 73.9%; in the test on NCI-H226 lung, 78.5%; with NCI-H322M lung it was 90.3%; in the test on HOP-62 NSCLC, 79.1%; with NCI-H460 lung, 46.1%; with HOP-92 NSCLC, 67.1%. Moreover, the growth in the test with NCI-H522 lung is 9.37% (active); with A549/ATCC NSCLC, 51.4%; in the test on 786-0 renal, 74.6%; in the test with COLO 205 colon, 79.2%.
For the compound `CCOC(=O)CC(C)=N`, the growth with NCI-H23 lung was 118%; in the test with NCI-H226 lung, 106%; with NCI-H322M lung it was 121%; in the test on HOP-62 NSCLC, 107%; in the test on NCI-H460 lung, 109%; in the test with HOP-92 NSCLC it was 99.4%. Moreover, the growth in the test on NCI-H522 lung is 92%; in the test on A549/ATCC NSCLC, 101%; with 786-0 renal, 103%; with COLO 205 colon, 108%.
For the compound `Clc1nc(Cl)c2c3c(sc2n1)CCCC3`, the growth in the test with NCI-H23 lung was 32.5%; in the test with NCI-H226 lung, 3.63% (active); in the test on NCI-H322M lung it was 90.2%; in the test with HOP-62 NSCLC it was 91.4%; in the test on NCI-H460 lung it was 109%; in the test with HOP-92 NSCLC, 103%. Moreover, the growth with NCI-H522 lung is 7.65% (active); in the test with A549/ATCC NSCLC, 120%; in the test on 786-0 renal, 96.1%; in the test with COLO 205 colon, 5.1% (active).
